Screens: PubChem, National Center for Advancing Translational Sciences (NCATS)
Rows were chosen to be rich in hits. Some 7.5% of all compounds tested hit in one or more screens of this group.
NPC1 promoter act = NPC1 promoter activation; Potency, µM (highest dose often 9.22 µM), most hits filed as activators; 320,000 compounds, 2.4% hits; Huh7 NPC1 promoter luciferase reporter, 24 h; further: nearly all actives have a fitted effect of over 60% in size
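Huh7 reporter cells (NPC1 promoter driving luciferase) are dosed with compound for 24 h at 37 °C, 5% CO2; luciferase detection reagent is then added and luminescence measured after 10 min at ambient temperature.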
ELG1 genotoxic = induces genotoxicity in HEK293T cells with luciferase-tagged ELG1; HEK293T ELG1-luciferase reporter, luminescence, 16 h; Potency, µM (series often up to 46 µM), hits mostly activators; 330,000 compounds, 1.3% hits; AID 504466; further: nearly all actives have a fitted effect of over 60% in size
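After overnight (16 hr) compound treatment at 37 °C, ELG1-luciferase HEK293T cells were lysed with ONE-Glo; luminescence quantified 30 min later at room temperature.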
SMN2 splice enh = SMN2 splice variant enhancement; HEK293 SMN2-luciferase splicing reporter, luminescence, 30-36 h; Potency, µM (doses to about 46.1 µM), actives largely listed as activators; 210,000 compounds, 2.8% hits; further: nearly all actives have a fitted effect of over 55% in size
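HEK293 cells carry an SMN2 minigene-luciferase reporter in which exon 7 inclusion puts luciferase in frame. Cells were seeded at 2000 cells/well, attached for 10-12 hours, then exposed to compounds for 30-36 hours at 37C before ONE-Glo luminescence.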
FLuc counter = firefly luciferase modulation, counter-screen for miR-21 project; purified FLuc, Km substrates, luminescence inhibition; Potency, µM (doses to about 57.5 µM), usual class: inhibitors; 360,000 compounds, 6.9% hits; AID 588342; P08659; further: nearly all actives have a fitted effect of over 55% in size
Target sequence (P08659 whole entry, looked up): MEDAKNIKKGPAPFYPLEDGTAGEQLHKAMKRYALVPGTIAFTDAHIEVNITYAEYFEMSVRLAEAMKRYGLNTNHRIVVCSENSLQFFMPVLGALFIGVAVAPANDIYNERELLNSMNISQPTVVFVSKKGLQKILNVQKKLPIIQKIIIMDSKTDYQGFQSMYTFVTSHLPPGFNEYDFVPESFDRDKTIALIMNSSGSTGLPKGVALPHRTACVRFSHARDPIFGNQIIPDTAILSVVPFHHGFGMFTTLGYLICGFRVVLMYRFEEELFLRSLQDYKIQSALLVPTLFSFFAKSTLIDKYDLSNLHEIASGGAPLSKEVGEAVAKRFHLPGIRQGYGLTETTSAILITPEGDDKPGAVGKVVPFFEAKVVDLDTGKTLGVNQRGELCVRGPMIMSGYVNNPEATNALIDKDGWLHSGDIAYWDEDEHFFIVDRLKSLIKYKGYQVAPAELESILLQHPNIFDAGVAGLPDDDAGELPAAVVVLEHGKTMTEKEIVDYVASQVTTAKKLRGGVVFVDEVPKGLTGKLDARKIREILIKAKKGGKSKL
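Purified P. pyralis luciferase, 10 nM final, with Km-level 10 uM D-luciferin and 10 uM ATP in 50 mM Tris acetate pH 7.5, 10 mM Mg acetate, 0.01% Tween-20, 0.05% BSA; 6-point qHTS titration about 60 µM downward; luminescence read.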
Rab9 promoter act = activators of Rab9 promoter. Huh7 Rab9 promoter-luciferase reporter, luminescence, 24 h. Potency, µM (series often up to 9.22 µM), usual class: activators. 320,000 compounds, 2.8% hits; further: nearly all actives have a fitted effect of over 60% in size
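Huh7 cells stably carrying a Rab9 promoter-luciferase reporter, 1500 cells per well in OP-MEM I with 10% FBS, treated with compound 24 hours at 37C. Luciferase activity read by luminescence after 10 minutes with Amplite reagent.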
A number is an active result; i = inactive; ? = inconclusive; nt = not tested or not shown; [ ] = another dose, or the depositor's remark. The call rests on the fitted dose curve; in most records, active means well fitted curve in the direction sought with a large enough effect; inconclusive means small, poorly fitted or top-dose-only effect, or another doubt; inactive means no such curve, though single readings can be large; an effect the other way counts as inactive or inconclusive.

SMILES	NPC1 promoter act	ELG1 genotoxic	SMN2 splice enh	FLuc counter	Rab9 promoter act
CN(C[C@H](Cc1ccccc1)N(C[C@H](c1ccccc1)N(CCc1ccccc1)N=O)N=O)N=O	i	i	nt	i	i
O=C(COc1cc(Cl)c(Cl)cc1Cl)NC(=O)Nc1ccc2c(c1)OCCO2	?	?	18µM	21µM	?
COc1ccc(-c2nc(CCNC(=O)c3cccs3)cs2)cc1	i	?	i	27µM	i
Cc1cccc(Nc2cc(C)c3c(O)cccc3n2)c1C	i	i	i	16.9µM	i
COc1ccc(-c2nn(-c3ccccc3)cc2C(N)=O)cc1OC	i	i	nt	17µM	i
Cc1ccc(SCCSc2nc(C)cc(=O)[nH]2)cc1	?	23µM	nt	5.4µM	?
O=C(c1ccc(F)cc1)n1nc(-c2cccnc2)nc1NCc1ccccc1	nt	nt	i	i	nt
COc1ccc2nc(SCc3ccccc3C)nc(C)c2c1	?	?	22µM	?	?
COc1ccc(CCC(=O)Nc2ccc(OC)c(S(=O)(=O)N3CCCCC3)c2)cc1	i	i	nt	i	i
O=C(Nc1ccc(Cl)cc1Cl)c1ccc(-c2ccccc2)cc1	i	i	i	i	i
COc1cccc(OCc2cc(C(=O)N(C)Cc3nc(C)cs3)no2)c1	3.2µM	12µM	nt	12µM	2.2µM
Cc1nc2ccccc2n1CCc1nc2c3ccccc3nc(SCc3ccccc3F)n2n1	nt	nt	nt	i	nt
CC(C)Sc1nnc(NC(=O)c2ccco2)s1	?	?	nt	16.9µM	?
O=C1/C(=C/c2ccc3c(c2)OCO3)Oc2cc(OCC(=O)N3CCC[C@H]3C(=O)O)ccc21	i	i	nt	0.54µM	i
O=C(O)CN1C(=O)/C(=C\c2ccc(OC(=O)c3ccco3)cc2)SC1=S	i	i	nt	7.6µM	i
Cc1cc(N2CCN(C)CC2)n2nc(-c3ccc(Cl)cc3)nc2n1	i	i	i[9.22 µM]	i	i
Oc1ccccc1C1=Nc2nc3ccccc3n2C(c2ccccc2)C1 (configuration not stated)	i	?	i	11µM	i
N#Cc1c(N2C(=O)Nc3ccccc3N2O)sc2c1CCCCCC2	i	i	i	?	i
O=C(/C=C/c1cccnc1)c1cc(F)ccc1O	i	i	nt	i	i
COc1ncnc2sc(-c3ccccc3)cc12	?	?	?	12µM	3.2µM
COC(=O)N/N=C\c1cccc(OC(=O)c2cccs2)c1	i	i	i	i	i
CC(C)(C)NS(=O)(=O)c1ccc(N2C(=O)c3ccccc3C2=O)cc1	i	i	i	i	i
CCOC(=O)c1sc(NC(=O)C(C)(C)C)cc1C	2.8µM	18µM	10µM	12µM	3.2µM
CCN1CCN(c2ccc(NC(=O)c3ccco3)cc2Cl)CC1	?	?	nt	17µM	?
C=CCNc1nc(-c2ccc(O)c(C(N)=O)c2)cs1	i	?	i	?	i
SMILES	NPC1 promoter act	ELG1 genotoxic	SMN2 splice enh	FLuc counter	Rab9 promoter act
COc1cc2c(cc1OC)C(COc1ccccc1OC)N(C(=O)c1ccc(S(=O)(=O)N3CCCC3)cc1)CC2 (configuration not stated)	nt	nt	nt	i	nt
O=C(O)c1cccc(NC(=O)c2cccc(S(=O)(=O)N3CCc4ccccc43)c2)c1	i	i	nt	21µM	i
COc1cc(/C=C/c2sc3ccccc3[n+]2CCCS(=O)(=O)[O-])ccc1O	i	i	i	13.5µM	i
Cc1cc(C(=O)N/N=C/c2ccc([N+](=O)[O-])o2)c(C)o1	i	i	nt	i	i
CCN1CCN(c2oc(-c3ccc(COc4ccc(C)cc4)o3)nc2C#N)CC1	nt	nt	nt	i	nt
CCN1C(=O)/C(=C/C=C2/Sc3ccccc3N2CCO)SC1=S	i	i	i	i	i
Cc1ccc(C)c(OCc2cc(C(=O)N3CCc4sccc4C3)no2)c1	i	i	nt	i	i
COc1cccc(/C=C/C(=O)OCC(=O)NCCc2ccccc2)c1	i	i	i	i	i
Cc1ccc(OCC(=O)N/N=C\c2cccn2C)c([N+](=O)[O-])c1	i	i	nt	11µM	i
CCCNC(=O)C(CC)NC(=O)c1cccc([N+](=O)[O-])c1 (configuration not stated)	i	i	nt	i	i
S=C(NCCc1ccc(Cl)cc1)NC1CCCCC1	4µM	i	nt	19µM	?
CCCSc1nc(NCc2ccco2)c2c3c(sc2n1)COC(C)(C)C3	i	i	i	?	i
O=C(Nc1cccc(Cl)c1Cl)c1ccc(-c2ccccc2)cc1	2.5µM	?	?	?	?
O=C(O)c1ccc2nc(-c3cc4cc(F)ccc4oc3=O)[nH]c2c1	nt	nt	nt	5.4µM	nt
COc1ccc(CCCc2nc3ccccc3[nH]2)cc1	i	i	nt	?	i
C=CCN(CC=C)C(=S)Nc1ccccc1	i	i	i	i	i
O=C(/C=C/c1ccc([N+](=O)[O-])cc1)c1cccs1	i	i	nt	i	i
O=C(CSc1nc(=O)n2ccccc2n1)NCc1ccccc1Cl	i	i	nt	i	i
CCOc1ccc(S(=O)(=O)N2CCC(C(=O)OC(C)C(=O)N3CCOCC3)CC2)cc1 (configuration not stated)	i	i	nt	i	i
COc1ccc(-n2c(C)cc(C(=O)Cn3nnc4ccccc4c3=O)c2C)cc1	i	i	i	12µM	?
CC(C)C(=O)Nc1nc2cc3c(cc2s1)OCCO3	0.891µM	?	nt	2.39µM	0.501µM
CCC/C(C#Cc1ccsc1)=C1/c2ccccc2C(=O)N1c1ccccc1	nt	i	nt	nt	nt
COc1ccc(C(C)(C)C)cc1NC(=O)CCCN1C(=O)NC(C)(C)C1=O	i	i	nt	i	i
COc1ccccc1CCN1CCCC(CN(C)Cc2ccc(OCCO)cc2)C1 (configuration not stated)	i	i	nt	i	i
CCCCn1c(C)cc2c(c1=O)C1O[C@](c3ccsc3)(Cc3cc(OC)c(OC)cc31)O2	i[1.84 µM]	nt	nt	i[11.5 µM]	i[1.84 µM]
SMILES	NPC1 promoter act	ELG1 genotoxic	SMN2 splice enh	FLuc counter	Rab9 promoter act
Cc1nc2oc3ccc(Cl)cc3c(=O)c2cc1C(=O)O	?	i	nt	24µM	?
CCOc1ccc(C2=Nc3ccc(Br)cc3C(c3ccc(N4CCOCC4)cc3)=NN2)cc1	?	?	?	23.9µM	?
CCOC(=O)CC(=O)CSc1ncnc2c1nnn2-c1ccc(OC)cc1	i	i	i	?	i
CCn1c(SCC(=O)Nc2ccccc2OC)nc(O)cc1=O	i	i	nt	i	i
CC(=O)Nc1ccccc1C(=O)C(=O)Nc1ccc(C)c(F)c1	3.55µM	?	6.31µM	?	1.78µM
CC(C)c1ccc2oc(-c3ccc(NC(=O)c4cc5ccccc5o4)cc3)nc2c1	nt	nt	i	i	nt
CN(C)/C=N/c1ncc(C(=O)c2ccc3ccccc3c2)s1	i	i	i	23.9µM	?
CCCCn1cnc2c(SC)ncnc21	nt	nt	i[9.22 µM]	nt	nt
O=C(COc1ccccc1C(=O)NCc1ccccn1)Nc1ccc(Br)cc1	i	i	i	?	i
CC(C)COC[C@H](CN(Cc1ccccc1)c1ccccc1)N1CCCC1	nt	nt	i	nt	nt
O=C(O)c1ccccc1-c1nc2ccccc2[nH]1	i	i	i	13.5µM	?
COc1nccnc1NS(=O)(=O)c1ccc(N=Cc2c(C)[nH]n(-c3ccc(C)c(C)c3)c2=O)cc1	i	i	i	15µM	i
